The target of test [1] is Glutaminase kidney isoform, mitochondrial (Homo sapiens) (UniProt O94925). Nature of the test: qHTS for Inhibitors of Glutaminase (GLS): LOPAC Validation (AID 624146). Also: nearly all actives have a fitted effect of over 60% in size. Also: potency is read from the fitted curve at half-maximal effect. An outline of the steps:
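Compounds were pin-transferred onto hKGA, after which L-glutamine (1 mM solution) and a detection mix of glutamate oxidase, HRP and Amplex Red were added. Initial and 30 min RT fluorescence reads were collected.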
On the technique in general: qHTS replaces the single test concentration by a dilution series.

Test [2] can be described thus: qHTS of Trypanosoma Brucei Inhibitors: LOPAC Validation (AID 624147). In short, it runs like this: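 Activity of T. brucei pyruvate kinase was followed by Kinase-Glo Plus luminescence after the enzyme reacted 45 min at room temperature with 130 uM ADP (final) and substrate. Test compounds were added before ADP at multiple concentrations.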
For test [3], the target named is Glucagon-like peptide 1 receptor (Homo sapiens) (UniProt P43220). Nature of the test: qHTS of GLP-1 Receptor Agonists: LOPAC Validation (AID 624148).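 Also: higher luminescence signal means agonism.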 In short, it runs like this:
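HEK293 cells stably co-expressing GLP-1R and a cAMP-responsive luciferase reporter, plated 12 hours before compound, then incubated 4-6 hr at 37 deg C. Luminescence read 12 min after detection reagent.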

Test [4] in a line: qHTS of Nrf2 Activators: LOPAC Validation (AID 624149). In short, it runs like this:
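Following overnight seeding in 5% FBS OPTI-MEM, AREc32_Fluc cells receive compounds for a 24 hr incubation at 37 deg C with 5% CO2. Steady-Glo is added, and after 30 min at RT luminescence is recorded.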

A short description of test [5]: HTS Assay for Allosteric Antagonists of the Human D2 Dopamine Receptor: Hit Validation in HTRF (AID 624455). Also: potency is read from the fitted curve at half-maximal effect.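 Also: stable D1 dopamine receptor cell line scored for blocking the D1 response.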 An outline of the steps: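 Validation of hits used D1 receptor stably expressed in cells with HTRF detection of response inhibition; origin screen measured calcium flux following EC80 dopamine in a force-coupled, inducible Hek293 Trex D2 cell line.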

The record followed here is PubChem BioAssay (NCATS).

Molecules are shown by their SMILES. Records with an inconclusive call do not appear. Activity calls are given as the source filed them. Calls follow the shape of the dose curve; as a rule, active = well fitted curve in the direction sought with a large enough effect; inconclusive = small, poorly fitted or top-dose-only effect, or another doubt; inactive = no such curve, though single readings can be large; an effect the other way counts as inactive or inconclusive.

Sequence of Glutaminase kidney isoform, mitochondrial (Homo sapiens) (O94925 whole entry, looked up, canonical isoform): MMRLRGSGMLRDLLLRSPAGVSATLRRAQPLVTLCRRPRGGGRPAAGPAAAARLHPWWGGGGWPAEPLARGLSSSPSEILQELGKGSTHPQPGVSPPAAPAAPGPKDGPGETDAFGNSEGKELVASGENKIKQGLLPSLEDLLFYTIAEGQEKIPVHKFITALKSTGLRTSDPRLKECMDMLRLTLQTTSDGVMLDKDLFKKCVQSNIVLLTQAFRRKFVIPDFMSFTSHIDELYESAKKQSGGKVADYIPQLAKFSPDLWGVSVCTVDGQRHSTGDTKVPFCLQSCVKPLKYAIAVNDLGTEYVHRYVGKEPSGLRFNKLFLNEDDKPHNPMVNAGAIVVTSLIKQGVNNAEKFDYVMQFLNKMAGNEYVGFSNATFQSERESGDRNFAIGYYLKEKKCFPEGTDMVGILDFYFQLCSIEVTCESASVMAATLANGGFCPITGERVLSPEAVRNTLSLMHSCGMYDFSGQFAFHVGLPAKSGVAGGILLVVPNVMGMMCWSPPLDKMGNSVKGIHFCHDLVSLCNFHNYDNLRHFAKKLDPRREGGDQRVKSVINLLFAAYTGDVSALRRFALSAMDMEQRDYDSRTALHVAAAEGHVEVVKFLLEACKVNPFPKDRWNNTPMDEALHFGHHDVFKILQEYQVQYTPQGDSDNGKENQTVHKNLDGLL
Sequence of Glucagon-like peptide 1 receptor (Homo sapiens) (P43220 whole entry, looked up): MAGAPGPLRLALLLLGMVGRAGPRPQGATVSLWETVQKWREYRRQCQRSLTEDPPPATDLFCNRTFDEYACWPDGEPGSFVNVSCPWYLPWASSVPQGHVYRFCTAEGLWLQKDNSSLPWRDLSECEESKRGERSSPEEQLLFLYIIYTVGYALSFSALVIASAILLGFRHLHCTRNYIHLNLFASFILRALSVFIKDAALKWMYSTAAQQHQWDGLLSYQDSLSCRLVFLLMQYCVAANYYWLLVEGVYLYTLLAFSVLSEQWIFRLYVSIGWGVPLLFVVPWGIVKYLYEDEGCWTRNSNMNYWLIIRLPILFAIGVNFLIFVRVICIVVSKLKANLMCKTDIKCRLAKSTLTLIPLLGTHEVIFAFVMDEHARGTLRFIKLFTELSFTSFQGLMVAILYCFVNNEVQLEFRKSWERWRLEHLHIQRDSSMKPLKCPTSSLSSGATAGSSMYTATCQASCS

As for `Oc1ccc2c3c1O[C@H]1c4oc5ccccc5c4C[C@@]4(O)C(C2)N(CC2CC2)CCC314` (some centres undefined), the Potency in test [1] is 8910 nM (active). Moreover, the Potency entry in test [2], in test [4] and in test [5] was “inactive” each time. Also, the molecule was called inactive in test [3].

With `NCCc1ccc(S(=O)(=O)F)cc1`, the Potency entry in test [1], in test [2], in test [4] and in test [5] was “inactive” in each case. Moreover, the molecule was called inactive in test [3].

As for `CCn1cnc2c(Nc3cccc(Cl)c3)nc(N[C@@H]3CCCC[C@@H]3N)nc21`, the Potency entry in test [1], in test [2], in test [4] and in test [5] was “inactive” each time. Also, the call in test [3] was inactive.

Turning to `NC(Cc1cc(O)c(O)cc1O)C(=O)O` (centres undefined), the Potency result in test [1], in test [2], in test [4] and in test [5] was “inactive” throughout. Moreover, in test [3], the outcome was inactive.

Regarding `CC(N)Cc1c[nH]c2ccc(O)cc12` (centres undefined), the Potency in test [1] was 794 nM (active). Also, the Potency result in test [2], in test [4] and in test [5] was “inactive” each time. Besides, in test [3], the result was inactive.

Turning to `NCC(O)c1cc(O)c(O)cc1F` (centres undefined), the Potency result in test [1], in test [2] and in test [4] was “inactive” throughout. Besides, the call in test [3] was inactive. Also, the Potency in test [5] is 326 nM (active).

Turning to `CP(=O)(O)C1=CCNCC1`, the Potency entry in test [1], in test [2], in test [4] and in test [5] was “inactive” each time. Also, the result in test [3] was inactive.

Regarding `NC(=O)COc1c(F)cc(SCCNS(=O)(=O)c2ccccc2)cc1F`, the Potency result in test [1], in test [2], in test [4] and in test [5] was “inactive” throughout. Besides, the molecule was called inactive in test [3].

Turning to `CCCN1CCc2cc(O)cc3c2[C@H]1Cc1ccc(O)c(O)c1-3`, the figures for the Potency in test [1] and in test [5] were 1410 nM (active) and 65.1 nM (active), respectively. Further, the Potency entry in test [2] and in test [4] was “inactive” each time. Further, the outcome in test [3] was inactive.

With `CC1(C(=O)O)C2CCC(O2)C1(C)C(=O)O` (centres undefined), the Potency entry in test [1], in test [2], in test [4] and in test [5] was “inactive” throughout. In addition, in test [3], the outcome was inactive.

For `C[N+](C)(C)CC#CCOC(=O)Nc1cccc(Cl)c1`, the Potency entry in test [1], in test [2], in test [4] and in test [5] was “inactive” each time. Also, the molecule was called inactive in test [3].

Turning to `CC(N)[C@H](O)c1ccc(O)c(O)c1` (some centres undefined), the Potency result in test [1], in test [2], in test [4] and in test [5] was “inactive” throughout.
